High-throughput results as filed in PubChem BioAssay.
T cruzi growth-1: blocks T. cruzi growth in NIH3T3 culture; T. cruzi beta-gal in NIH3T3, GalScreen luminescence, 90 h; AID 624255; 77,000 compounds, 5.9% hits; inhibition, % at 8.34 µM;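 active = mean inhibition above about 93%, with at least 55% of replicates each passing it, limit read from the data, passing the limit was not always enough; inconclusive = only one of those two conditions holds; inactive = neither condition holds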
C diff HTS: C. difficile growth inhibition; growth activity, negative = inhibition, % at 16 µg/mL (by protocol); 86,000 compounds, 0.25% hits; Clostridium difficile clinical isolate growth, OD600, 24 h; stronger effect = lower value;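 active = mean growth activity at or below -80% and every replicate also at or below -80%; inconclusive = mean at or below -80% but some replicate above -80%; inactive = mean growth activity above -80%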
T cruzi growth-2: Trypanosoma cruzi proliferation inhibition; AID 651739; shares compounds with T cruzi growth-1; inhibition, % at 8.35 µM; T. cruzi beta-gal in NIH3T3, GalScreen luminescence, 90 h; 5,600 compounds, 72% hits;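 active = mean replicate inhibition above about 95% and at least 55% of replicates individually reaching it, limit read from the data; inconclusive = only one of the two criteria is met; inactive = neither criterion is met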
T cruzi growth-3: inhibitors of T. cruzi proliferation. shares compounds with T cruzi growth-1. T. cruzi beta-gal in NIH3T3, GalScreen luminescence, 90 h. inhibition, % at 2.09 µM. 5,600 compounds, 21% hits;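 active = mean inhibition above about 95%, with at least 55% of replicates also reaching it, limit read from the data; inconclusive = meets just one of the two conditions; inactive = meets neither condition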
3T3 cytotox: NIH/3T3 (mouse) viability loss. AID 651742. shares compounds with T cruzi growth-1. cytotoxicity (signal decrease), % at 8.35 µM. 5,600 compounds, 14% hits. NIH/3T3 viability, CellTiter-Glo ATP luminescence, 90 h;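 active = mean signal decrease across replicates above about 35% based on untreated-well scatter, with enough replicates individually passing, limit read from the data; inconclusive = no rule stated though some were filed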
NIH3T3 tox 2: NIH/3T3 (mouse) viability loss | NIH/3T3 viability, CellTiter-Glo ATP luminescence, 90 h | 5,600 compounds, 56% hits | shares compounds with T cruzi growth-1 | inhibition, % at 24.9 µM;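 active = mean loss of cell viability signal at or above a set limit, and enough replicates individually reaching it; inconclusive = meets only the mean limit or only the replicate share; inactive = meets neither condition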
Numbers stand for hits. The entries come from a sample that favours hits as a whole.

For COCC#Cc1cnc2c(c1)C(=O)N([C@H](C)CO)C[C@@H](C)[C@@H](CN(C)C(=O)CN1CCOCC1)O2 the results were C diff HTS inactive.
Screening COc1ccc(S(=O)(=O)Nc2ccc3c(c2)C(=O)N([C@@H](C)CO)C[C@H](C)[C@H](CN(C)S(=O)(=O)c2ccc(Cl)cc2)OCCCC[C@H](C)O3)cc1 returned T cruzi growth-1 inconclusive, C diff HTS inactive, T cruzi growth-2 107.8, T cruzi growth-3 inactive, 3T3 cytotox inactive and NIH3T3 tox 2 inactive.
`Cc1ccc(S(=O)(=O)N[C@@H]2CC[C@H](CCNS(=O)(=O)Cc3ccccc3)O[C@H]2CO)cc1` gave T cruzi growth-1 inactive and C diff HTS inactive.
Screening C[C@@H]1CN([C@@H](C)CO)C(=O)CCCn2nncc2CO[C@@H]1CN(C)C(=O)NC1CCCC1 returned T cruzi growth-1 inconclusive, C diff HTS inactive, T cruzi growth-2 inactive, T cruzi growth-3 inactive, 3T3 cytotox inactive and NIH3T3 tox 2 inactive.
C[C@H]1CN([C@@H](C)CO)C(=O)Cc2cc(NC(=O)Cc3cn(C)c4ccccc34)ccc2O[C@H]1CN(C)Cc1ccc(C(F)(F)F)cc1 was read as T cruzi growth-1 inactive and C diff HTS inactive.
COc1ccc(C#Cc2ccc3c(c2)[C@H]2[C@H](CCN2S(=O)(=O)c2ccccc2C)[C@H](CO)N3)cc1 was read as T cruzi growth-1 inactive and C diff HTS inactive.
`O=C(c1cccc(F)c1)N1CCCCN2[C@H](CO)[C@@H](c3ccc(-c4ccccc4)cc3)[C@H]2C1` gave T cruzi growth-1 inactive and C diff HTS inactive.
Screening C[C@@H]1CCCCO[C@H](CN(C)S(=O)(=O)c2ccc(Cl)cc2)[C@@H](C)CN([C@@H](C)CO)C(=O)c2cc(NC(=O)Nc3ccc(F)cc3)ccc2O1 returned T cruzi growth-1 inactive and C diff HTS inactive.
`O=C(Nc1ccc(C(F)(F)F)cc1)N1C[C@@H]2N[C@H](C1)C2c1ccc(/C=C/c2ccccc2)cc1` (stereo not given in full) gave C diff HTS -100.
For CCCN1[C@@H]2c3ccc(C4=CCCCC4)c(=O)n3C[C@H]1[C@H](CO)[C@H]2C(=O)N1CCOCC1 the results were T cruzi growth-1 inactive and C diff HTS inactive.
For COc1ccc(NC(=O)N2CCCCN3[C@@H](CO)[C@H](c4ccc(C#Cc5ccccn5)cc4)[C@@H]3C2)cc1 the results were T cruzi growth-1 102.6, C diff HTS inactive, T cruzi growth-2 109.9, T cruzi growth-3 109.3, 3T3 cytotox inactive and NIH3T3 tox 2 inactive.
Screening Cn1cnc(S(=O)(=O)N[C@H]2C=C[C@H](CC(=O)Nc3ccccc3)O[C@H]2CO)c1 returned C diff HTS inactive.
C[C@H]1CN([C@@H](C)CO)S(=O)(=O)c2ccc(-c3cccc(F)c3)cc2O[C@@H]1CN(C)S(=O)(=O)c1ccc(F)cc1 was read as T cruzi growth-1 127, C diff HTS inactive, T cruzi growth-2 105, T cruzi growth-3 104, 3T3 cytotox 57 and NIH3T3 tox 2 38.
For COc1ccc(CN(C)C[C@@H]2OCCCC[C@@H](C)Oc3ccc(NC(=O)C4CCCCC4)cc3C(=O)N([C@@H](C)CO)C[C@H]2C)cc1 the results were T cruzi growth-1 inactive.
Screening C[C@H](CO)N1C[C@H](C)[C@H](CN(C)C(=O)Nc2ccc(C(F)(F)F)cc2)Oc2ccc(NC(=O)Nc3ccc4c(c3)OCO4)cc2CC1=O returned T cruzi growth-1 inactive and C diff HTS inactive.
`CO[C@@H]1CN(C)C(=O)c2ccc(NC(=O)C3CCOCC3)cc2OC[C@@H](C)NC[C@H]1C` gave T cruzi growth-1 inactive.
O=C1N[C@H](c2ccccc2)COCn2nncc2CC[C@H]1Cc1ccccc1 was read as C diff HTS inactive.
`C[C@H](CO)N1C[C@H](C)[C@@H](CN(C)CC2CCCC2)Oc2cc(C3=CCCC3)ccc2S1(=O)=O` gave T cruzi growth-1 103, C diff HTS inactive, T cruzi growth-2 103, T cruzi growth-3 inactive, 3T3 cytotox inactive and NIH3T3 tox 2 107.
`C[C@@H]1CN([C@@H](C)CO)C(=O)c2cc(NC(=O)NC3CCCCC3)ccc2O[C@@H]1CN(C)Cc1ccc(-c2ccccc2)cc1` gave T cruzi growth-1 96, C diff HTS inactive, T cruzi growth-2 100, T cruzi growth-3 101, 3T3 cytotox 54 and NIH3T3 tox 2 65.
`C[C@@H]1CCCCO[C@H](CN(C)C(=O)Nc2ccccc2)[C@@H](C)CN([C@@H](C)CO)C(=O)c2cc(NC(=O)Cc3ccccc3)ccc2O1` gave T cruzi growth-1 inactive.
For Cc1noc(C)c1NC(=O)Nc1ccc2c(c1)C(=O)N([C@@H](C)CO)C[C@H](C)[C@H](CN(C)C)O2 the results were C diff HTS inactive.
`O=C(Nc1ccccc1)N1CCCCN2[C@@H](CO)[C@H](c3ccc(C#Cc4ccccn4)cc3)[C@@H]2C1` gave T cruzi growth-1 inactive and C diff HTS inactive.
Screening COc1ccc(S(=O)(=O)N[C@H]2C=C[C@H](CC(=O)NCCc3ccccc3)O[C@H]2CO)cc1 returned T cruzi growth-1 inactive and C diff HTS inactive.
COc1ccc(CN(C)C[C@@H]2OCCCC[C@@H](C)Oc3ccc(NC(=O)Nc4ccc5c(c4)OCO5)cc3C(=O)N([C@H](C)CO)C[C@@H]2C)cc1 was read as T cruzi growth-1 102, T cruzi growth-2 111, T cruzi growth-3 inactive, 3T3 cytotox inactive and NIH3T3 tox 2 inactive.
Screening Cc1ccc(S(=O)(=O)Nc2ccc3c(c2)C(=O)N([C@H](C)CO)C[C@H](C)[C@@H](CN(C)C(=O)Nc2ccc(C(F)(F)F)cc2)OCCCC[C@@H](C)O3)cc1 returned T cruzi growth-1 101, C diff HTS inactive, T cruzi growth-2 105, T cruzi growth-3 inactive, 3T3 cytotox inactive and NIH3T3 tox 2 inactive.
Screening OC[C@H]1[C@@H](c2ccc(C#Cc3ccccc3)cc2)[C@H]2CN(Cc3cncnc3)CCCCN21 returned T cruzi growth-1 inactive and C diff HTS inactive.
`Cc1ccc(S(=O)(=O)Nc2ccc3c(c2)C(=O)N([C@H](C)CO)C[C@H](C)[C@H](CN(C)S(=O)(=O)c2ccc(C)cc2)OCCCC[C@H](C)O3)cc1` gave T cruzi growth-1 inconclusive, T cruzi growth-2 105, T cruzi growth-3 107, 3T3 cytotox inactive and NIH3T3 tox 2 inactive.
C/C=C/c1ccc([C@@H]2[C@@H](CN(CC)C(=O)CC)N(C(C)=O)[C@H]2CO)cc1 was read as T cruzi growth-1 inactive and C diff HTS inactive.
`CC(C)NC(=O)N(C)C[C@@H]1OCCCC[C@H](C)Oc2ccc(NC(=O)Cc3ccccc3)cc2C(=O)N([C@H](C)CO)C[C@H]1C` gave T cruzi growth-1 inactive and C diff HTS inactive.
CO[C@H](CN(C)C(=O)c1cnccn1)[C@@H](C)CN([C@H](C)CO)S(=O)(=O)c1ccccc1 was read as T cruzi growth-1 inactive.
O=C(CCN1CCCCC1)NCC[C@@H]1CC[C@@H](NS(=O)(=O)c2cccc(Cl)c2)[C@@H](CO)O1 was read as T cruzi growth-1 inactive.
